PubChem BioAssay
Values joined by “and” are separate entries in the source; they are usually repeats but may differ in a detail not shown here. Identical values can stand only once. Records with an inconclusive call do not appear. Active and inactive are the calls of the source.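 The calls were made as follows, unless noted: active = normalized viability below 100% at a tested concentration; inactive = the rest.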

What was measured:
[1] = compounds altering circadian rhythm period length – cell-based, LOPAC library, luminescence reporter (AID 2774; call rule not given here;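 also: values are relative to mean of DMSO wells on each plate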); settings: circadian reporter cells, at 7 µM, actives lie on both sides
[2] = compounds altering viability of human ES cells (AID 493140; call rule not given here;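 also: cells exposed to compounds for four days before counting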); settings: human embryonic stem cell survival screen; stronger effect = higher value
[3] = P. berghei load reduction in hepatocytes – cell-based, HepG2, luciferase luminescence, HepG2 viability, primary screen (AID 624349; in the data active = parasite load remaining mostly below about 12%, no sharp cut-off; inactive = mostly above about 10%;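 also: 100% = mean of DMSO negative control wells on the same plate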); settings: P. berghei liver stage in HepG2, luciferase luminescence, concentration not given here; parasite load remaining: stronger effect = lower value; viability: measured here: HepG2 viability without parasites
[4] = system: Hepatitis C virus NS3 helicase; assay: blockers of NS3h binding to ssDNA – biochemical, fluorescence polarization, LOPAC1280 library, primary screen (AID 687035; in the data active = inhibition above about 37%); settings: Purified HCV NS3 helicase, Cy5-dT15 ssDNA binding fluorescence polarization; stronger effect = higher value; concentration not given here
[5] = compounds altering Cy5-DNA-NS3h complex signal – biochemical, LOPAC1280, artefact control for HCV NS3 helicase inhibitor project (AID 687037; call rule not given here); settings: Cy5-DNA-NS3h complex fluorescence interference counterscreen
[6] = system: Aerobactin synthetase IucA (Klebsiella pneumoniae); assay: inhibition of K. pneumoniae IucA enzyme – biochemical, Tocris library, absorbance (AID 1345561; call rule not given here;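 also: 100% = enzyme without compound and 0% = no enzyme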); settings: purified IucA enzyme assay, absorbance (OD) read-out; stronger effect = lower value;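 tested at 8 µM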
[7] = viability loss in pontine glioma line – cell-based, SU-DIPG-IV, MIPE4.0, CellTiter-Glo, qHTS, dose response (AID 1347063; cut-off not given, nearly all actives have AC50 up to about 30 µM;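 also: compound exposure lasted 48 hours before the viability readout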); settings: CellTiter-Glo ATP luminescence
[8] = growth inhibition of DIPG cells – cell-based, MIPE5.0 library, qHTS (AID 1347068; cut-off not given, nearly all actives have IC50 up to about 30 µM); settings: SU-DIPG-XXV viability
[9] = chitosan synthesis blockers in C. neoformans – flow cytometry, Cibacron Brilliant Red staining (AID 1347148; call rule not given here;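 also: compound exposure lasted three days at 37 degrees C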); settings: Cryptococcus neoformans chitosan, stronger effect = lower value; at 10 µM unless noted
[10] = compounds altering HSF1 focus formation in cells – imaging, Selleck Cancer Library (AID 1347162; in the data active = plate-normalised HSF1 focus index below about 0.46); settings: human cells, HSF1 nuclear foci imaging, at 10 µM; SSMD: measured here: HSF1 foci SSMD mean; cell count: measured here: cell number; plate-normalised HSF1 focus index: stronger effect = lower value
[11] = blockers of cellular phospholipid synthesis – cell-based, LOPAC library, screen 4, primary screen (AID 1347384; call rule not given here); settings: animal cells, phospholipid biosynthesis inhibition screen; at 10 µM
[12] = MELAS cybrid and Rieske KO viability enhancers – cell-based, MELAS cybrids, Rieske KO mouse fibroblasts, CellTiter-Glo, primary screen (AID 1508586;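 active = mean z-score across replicates of 1.96 or higher in either the MELAS or the Rieske mutant cell line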;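 also: z relative to plate mean and SD of compound and empty wells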); settings: low glucose
[13] = drug combination growth inhibition, ovarian cancer – cell-based, oncology-focused library, rucaparib conditional, profiling panel (AID 1508598); settings: patient-derived ovarian cancer cells, CellTiter-Glo viability, 144 h, stronger effect = lower value
[14] = galactose survival enhancers in mitochondrial complex I cybrids – cell-based, galactose medium, ATP luminescence, primary screen (AID 1645843;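 active = z-score of at least 1.8 in each of two replicates, scored against plate mean and spread of sample wells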;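 also: positive z means more ATP and so rescue of galactose-driven cybrid death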); settings: complex I mutant cybrid cells, 72 h, stronger effect = higher value
[15] = viability loss with induced miR-34 in A549 – imaging, A549 dox-inducible miR-34, nuclei and caspase counts, primary screen (AID 1347080;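 active = compounds whose cell count with miR-34 switched on is under 0.7 times the count with it off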); settings: A549 miR-34 inducible, Hoechst nuclei count, 48 h
[16] = growth inhibition, single agent or in combination, cell-based, chromothripsis tumors, cisplatin or BGB combos (AID 1671449; in the data active = inhibition above about 80%;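 also: cells exposed for 96 hours; 0% = vehicle DMSO and 100% = killing by high DMSO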); settings: LFS_MB_P medulloblastoma cells
[17] = growth inhibition, single agent and combos, cell-based, chromothripsis tumors, cisplatin or BGB combos (AID 1671450; in the data active = inhibition above about 80%;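 also: cells exposed to compound for four days; 0% = vehicle DMSO and 100% = cell killing by high DMSO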); settings: HDN33 neuroblastoma cells, stronger effect = higher value
[18] = growth inhibition, single agents and combos, ICB984, cell-based, cisplatin or BGB combos, synergistic combos for chromothripsis tumors (AID 1671451; call rule not given here;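 also: cells exposed for 96 hours before readout; 0% = vehicle DMSO and 100% = killing by high DMSO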); settings: ICB984 medulloblastoma cells, drug combinations, stronger effect = higher value
[19] = growth inhibition, single agents and combos, HTB85, cell-based, BGB or cisplatin IC20 combos, synergistic combos for chromothripsis tumors (AID 1671453; in the data active = inhibition above about 80%;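 also: cells exposed for 96 hours before readout; 0% = vehicle DMSO and 100% = high DMSO killing control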); settings: HTB85 osteosarcoma cells, drug combinations, stronger effect = higher value

## O=c1cc(N2CCOCC2)oc2c(-c3ccccc3)cccc12
[1]
  period change: 0.01 h (inactive)
[2]
  survival: 83.6 (inactive)
[3]
  parasite load remaining: 36% (inactive)
  viability: 79.9%
[4]
  inhibition: -3% (inactive)
[5]
  fluorescence ratio (interference): 1 (inactive)
[6]
  remaining activity: 118% (inactive)
[7]
  AC50: 2640 nM (active)
[8]
  outcome: inactive
[9]
  fold fluorescence: 9.29 [at 162.7 µM] (inactive)
[10]
  SSMD: 1.15
  cell count: 6500
  plate-normalised HSF1 focus index: 1.06 (inactive)
[11]
  outcome: inactive
[12]; MELAS cybrid survival, CellTiter-Glo 48 h, stronger effect = higher value
  z-score: -0.417 (inactive)
[12]; Rieske KO mouse fibroblast survival, CellTiter-Glo 72 h
  z-score: 0.668
[13]; at 0.000305 µM, OCI-C5x cells, with rucaparib 10 µM, 100% = cells with rucaparib alone
  viability: 97.6% (active)
[13]; at 0.000305 µM, OCI-C5x cells, without rucaparib
  viability: 103% (inactive)
[13]; at 0.000305 µM, OCI-P5x cells, with rucaparib 20 µM, 100% = cells with rucaparib alone
  viability: 93.4% (active)
[13]; at 0.000305 µM, OCI-P5x cells, without rucaparib
  viability: 83.4% (active)
[13]; at 0.00122 µM, OCI-C5x cells, with rucaparib 10 µM, 100% = cells with rucaparib alone
  viability: 102% (inactive)
[13]; at 0.00122 µM, OCI-C5x cells, without rucaparib
  viability: 103% (inactive)
[13]; at 0.00122 µM, OCI-P5x cells, with rucaparib 20 µM, 100% = cells with rucaparib alone
  viability: 97.2% (active)
[13]; at 0.00122 µM, OCI-P5x cells, without rucaparib
  viability: 86.3% (active)
[13]; at 0.00488 µM, OCI-C5x cells, with rucaparib 10 µM, 100% = cells with rucaparib alone
  viability: 93% (active)
[13]; at 0.00488 µM, OCI-C5x cells, without rucaparib
  viability: 104% (inactive)
[13]; at 0.00488 µM, OCI-P5x cells, with rucaparib 20 µM, 100% = cells with rucaparib alone
  viability: 99.1% (active)
[13]; at 0.00488 µM, OCI-P5x cells, without rucaparib
  viability: 95.7% (active)
[13]; at 0.0195 µM, OCI-C5x cells, with rucaparib 10 µM, 100% = cells with rucaparib alone
  viability: 102% (inactive)
[13]; at 0.0195 µM, OCI-C5x cells, without rucaparib
  viability: 104% (inactive)
[13]; at 0.0195 µM, OCI-P5x cells, with rucaparib 20 µM, 100% = cells with rucaparib alone
  viability: 98.1% (active)
[13]; at 0.0195 µM, OCI-P5x cells, without rucaparib
  viability: 96% (active)
[13]; at 0.0781 µM, OCI-C5x cells, with rucaparib 10 µM, 100% = cells with rucaparib alone
  viability: 106% (inactive)
[13]; at 0.0781 µM, OCI-C5x cells, without rucaparib
  viability: 101% (inactive)
[13]; at 0.0781 µM, OCI-P5x cells, with rucaparib 20 µM, 100% = cells with rucaparib alone
  viability: 102% (inactive)
[13]; at 0.0781 µM, OCI-P5x cells, without rucaparib
  viability: 98.9% (active)
[13]; at 0.313 µM, OCI-C5x cells, with rucaparib 10 µM, 100% = cells with rucaparib alone
  viability: 106% (inactive)
[13]; at 0.313 µM, OCI-C5x cells, without rucaparib
  viability: 108% (inactive)
[13]; at 0.313 µM, OCI-P5x cells, with rucaparib 20 µM, 100% = cells with rucaparib alone
  viability: 98% (active)
[13]; at 0.313 µM, OCI-P5x cells, without rucaparib
  viability: 97.6% (active)
[13]; at 1.25 µM, OCI-C5x cells, with rucaparib 10 µM, 100% = cells with rucaparib alone
  viability: 94% (active)
[13]; at 1.25 µM, OCI-C5x cells, without rucaparib
  viability: 109% (inactive)
[13]; at 1.25 µM, OCI-P5x cells, with rucaparib 20 µM, 100% = cells with rucaparib alone
  viability: 99.6% (active)
[13]; at 1.25 µM, OCI-P5x cells, without rucaparib
  viability: 102% (inactive)
[13]; at 5 µM, OCI-C5x cells, with rucaparib 10 µM, 100% = cells with rucaparib alone
  viability: 98.7% (active)
[13]; at 5 µM, OCI-C5x cells, without rucaparib
  viability: 107% (inactive)
[13]; at 5 µM, OCI-P5x cells, with rucaparib 20 µM, 100% = cells with rucaparib alone
  viability: 96.2% (active)
[13]; at 5 µM, OCI-P5x cells, without rucaparib
  viability: 93.7% (active)
[14]
  z-score: 5.55 (active) and 5.94 (active)

## O=c1ncccn1[C@@H]1O[C@H](CO)[C@@H](O)[C@H]1O
[6]
  remaining activity: 115% (inactive)
[8]
  outcome: inactive
[15]; stronger effect = lower value, cell number ratio, induced over uninduced
  fold change: 1 (inactive)
[15]; measured here: relative caspase fold change +Dox/-Dox
  fold change: 1.17
[15]; measured here: total cells with miR-34 induction, stronger effect = lower value
  cell count: 7460
[15]; measured here: total cells without miR-34 induction
  cell count: 7440
[14]
  z-score: -0.025 (inactive)
[16]; at 0.5 µM, stronger effect = higher value
  inhibition: 94.5% (active)
[16]; measured here: combination with BGB IC20, at 0.005 µM
  inhibition: -19.6%
[16]; measured here: combination with BGB IC40, at 0.005 µM
  inhibition: -15.6%
[16]; measured here: combination with BGB IC40, at 0.05 µM
  inhibition: -21.7%
[16]; measured here: combination with cisplatin, at 0.5 µM, stronger effect = higher value
  inhibition: 116%
[16]; measured here: combination with cisplatin, at 5 µM, stronger effect = higher value
  inhibition: -26.6%
[17]; BGB combo, at 5 µM
  inhibition: -58.6%
[17]; at 0.5 µM
  inhibition: -38.5% (inactive)
[17]; cisplatin combo, at 5 µM
  inhibition: -44.1%
[17]; measured here: with BGB IC20 combination, at 0.5 µM
  inhibition: -41.3%
[17]; measured here: with cisplatin IC20 combination, at 0.5 µM
  inhibition: -33.1%
[17]; single agent, at 5 µM
  inhibition: -32.1%
[18]; BGB IC20 combo, at 0.005 µM
  inhibition: 4.35%
[18]; BGB IC40 combo, at 0.005 µM
  inhibition: -50.2%
[18]; BGB IC40 combo, at 0.05 µM
  inhibition: -18%
[18]; at 0.5 µM
  inhibition: -16.8% (inactive)
[18]; cisplatin combo, at 0.05 µM
  inhibition: -22.2%
[18]; cisplatin combo, at 0.5 µM
  inhibition: -22.8%
[18]; cisplatin combo, at 5 µM
  inhibition: -30.8%
[18]; measured here: 5 uM single agent, at 5 µM
  inhibition: -3.85%
[19]; at 0.5 µM
  inhibition: -26.7% (inactive)
[19]; measured here: with BGB IC20, at 0.5 µM
  inhibition: -35%
[19]; measured here: with BGB IC20, at 5 µM
  inhibition: -20.6%
[19]; measured here: with cisplatin IC20, at 0.5 µM
  inhibition: -23.7%
[19]; measured here: with cisplatin IC20, at 5 µM
  inhibition: -31.4%
[19]; single agent, at 5 µM
  inhibition: -19.2%
